In PubChem BioAssay AID485353 (National Center for Advancing Translational Sciences (NCATS), 2010):
Screen size: about 330,000 compounds; about 610 (0.18%) were called active. Not shown: some 2% with an inconclusive outcome. What follows is part of a selection rich in actives, with near analogues and random picks from the rest. A call without a number means that no potency is given here. A number with no mark means an inactive call. Calls come from the whole dose curve.

assay: qHTS of Yeast-based Assay for SARS-CoV PLP; note: nearly all actives have a fitted effect of over 55% in size; details: S. cerevisiae expressing SARS-CoV PLpro; Potency: growth rescue; series mostly up to 32.9 µM
Potency is the fitted concentration of half-maximal effect.

Compound	Potency	activity, positive = growth rescue
CC(C)N1CCC(=NNc2ccc([N+](=O)[O-])cc2S(=O)(=O)N2CCOCC2)CC1	inactive	
CCc1cccc2c(C#N)cn(CC(=O)N3CCOCC3)c12	inactive	
CC(C)CCNC(=O)C1CCCN(S(=O)(=O)c2ccc(F)cc2)C1 (stereo not given)	inactive	
CCOC(=O)C1CCN(S(=O)(=O)c2c(C)noc2C)CC1	inactive	
COc1ccc(Cl)cc1NC(=O)CCS(=O)(=O)c1cc2c(cc1C)NC(=O)CO2	inactive	
COc1ccc2cc(-c3[nH]ncc3CNCCn3nc(C)cc3C)ccc2c1	inactive	
O=C(N/N=C/c1cc([N+](=O)[O-])ccc1O)/C(=C\c1cccs1)NC(=O)c1ccccc1	3.98 µM (active)	
COc1ccc(-c2cc(=O)oc3cc(OC(C)C(=O)NCC4CCC(C(=O)O)CC4)ccc23)cc1 (stereo not given)	inactive	
COc1ccc(CNC(=O)C(=O)NCC2OCCN2C(=O)c2ccc(OC)cc2)cc1 (stereo not given)	inactive	
CC(=O)c1cn(CCCCCCCCCCn2cc(C(C)=O)c(=O)[nH]c2=O)c(=O)[nH]c1=O	inactive	
COc1ccc(C(C(=O)NC(C)(C)C)N(Cc2ccc(F)cc2)C(=O)CCC(=O)Nc2cc(C)on2)cc1 (stereo not given)	inactive	
Cc1ccc(N=C2NC(=O)/C(=C/C=C/c3ccco3)S2)cc1C	inactive	
COc1ccc(N(C(=O)CNC(=O)c2ccco2)C(C(=O)NCC2CCCO2)c2ccccc2)cc1Cl (stereo not given)	inactive	
CN(C(=O)CN1C(=O)NC(C)(CCc2ccccc2)C1=O)c1ccccc1 (stereo not given)	inactive	
Cn1c(SCC(=O)NC2CCCCC2)nnc1-c1cc2ccccc2o1	10 µM (active)	
S=C(NCC1COc2ccccc2O1)Nc1ccc(Br)cc1 (stereo not given)	inactive	
O=C(CNC(=O)C12CC3CC(CC(C3)C1)C2)OCC(=O)N1CCCCC1	inactive	
CCc1ccccc1N1C(=O)C2C3CC(=O)C(c4ccccc43)C2C1=O (stereo not given)	inactive	
Cc1cccc(C)c1NC1=NC(=S)N(c2ccc(N(C)C)cc2)C1(C)C	inactive	
Nc1ccccc1SC(C[N+](=O)[O-])c1ccccc1 (stereo not given)	inactive	
COC(=O)c1ccc(/C=N/OCC(=O)Nc2cc(F)ccc2F)cc1	inactive	
c1ccc2cc3c(NCCN4CCOCC4)ccnc3cc2c1	inactive	
Cc1ccccc1Cn1nc(C)c(NC(=O)C(F)(F)F)c1C	inactive	
COc1ccc(NC(=O)Nc2ccc3c(c2)C(=O)N([C@H](C)CO)C[C@H](C)[C@@H](CN(C)C(=O)Nc2ccc4c(c2)OCO4)O3)cc1	inactive	

Compound	Potency	activity, positive = growth rescue
O.O.O.O=S(=O)([O-])OC[C@H]1O[C@@H](O[C@]2(COS(=O)(=O)[O-])O[C@H](OS(=O)(=O)[O-])[C@@H](OS(=O)(=O)[O-])[C@@H]2OS(=O)(=O)[O-])[C@H](OS(=O)(=O)[O-])[C@@H](OS(=O)(=O)[O-])[C@@H]1OS(=O)(=O)[O-].[Al]	inactive	
CCN(CC)S(=O)(=O)c1ccc2nc(CSc3nnnn3-c3ccc(O)cc3)[nH]c2c1	inactive	
CC(C#N)(NC(=O)CN1CCN(S(=O)(=O)c2cc(C(F)(F)F)ccc2Cl)CC1)C1CC1 (stereo not given)	inactive	
N#Cc1ccc(-c2nc3cc(C#N)c(C#N)cc3nc2-c2ccccc2)cc1C#N	inactive	
CC1(C)C2CCC1(CS(=O)(=O)NCCc1c[nH]c3ccccc13)C(=O)C2 (stereo not given)	inactive	
Fc1ccc(CNCc2ccc(Br)cc2)cc1	inactive	
Cc1ccc(C(=O)COC(=O)CCN2C(=O)C3C4CC(C(Br)C4Br)C3C2=O)cc1 (stereo not given)	12.6 µM (active)	
Cc1cc2ccccn2c1C(=O)c1cccc(S(=O)(=O)N2CCOCC2)c1	inactive	
CC(C)c1c(C(=O)N/N=C/c2ccc(-c3ccccc3)cc2)nnn1-c1nonc1N	inactive	
O=C(C(NS(=O)(=O)c1cccc2nsnc12)c1ccccc1)N1CCN(c2ccccc2)CC1 (stereo not given)	inactive	
Cc1sc(NC(=O)C2=COCCO2)c(C#N)c1C	inactive	
CCCCNS(=O)(=O)CCNCc1ccccc1OC	inactive	
Nc1nonc1-n1nnc(C(=O)N/N=C/c2c[nH]c3ccccc23)c1-c1ccccc1	inactive	
CC(C)c1c(C(=O)N/N=C/c2ccccc2C(=O)O)nnn1-c1nonc1N	5.01 µM (active)	
CCC(=O)Nc1nc(OC)cc(OC)n1	inactive	
Cc1nc2c(C(=O)NCc3cccs3)cnn2c(C)c1Cc1ccc(F)cc1	inactive	
CSc1nsc(SCC(=O)Nc2cc(C(=O)O)ccc2C)n1	inactive	
Cc1cc(C)c[n+](-c2nc3ccccc3nc2[N-]S(=O)(=O)c2cccs2)c1	11.2 µM (active)	
COC(=O)c1ccc(NC(=O)CN(c2ccc(C)cc2)S(=O)(=O)c2c(C)n[nH]c2C)cc1	inactive	
COc1ccc(C2N=C(N)N=C(N)N2c2ccccc2)cc1OC (stereo not given)	inactive	
COC(=O)CCC(=O)N1CCCC(CO)(Cc2ccccc2)C1 (stereo not given)	inactive	
Cc1cccc(N2O[C@H]3C=CC2CCCC3)n1	inactive	
Cc1cccc(N=C2NC(=O)/C(=C/c3cn(C)c4ccccc34)S2)c1	15.8 µM (active)	
O=C(OCc1cn(-c2ccc(Cl)c(Cl)c2)nn1)c1ccccc1Cl	inactive	

Compound	Potency	activity, positive = growth rescue
COc1ccc(CCNC(=O)COC(=O)c2ncc(Cl)c(Cl)c2Cl)cc1OC	inactive	
CN(C(=O)COC(=O)CCCc1c[nH]c2ccccc12)c1c(N)n(Cc2ccccc2)c(=O)[nH]c1=O		2.28% [at 6.58 µM]
CC1(C)CN=C(N2CCN(c3ncnc4sc5c(c34)CCCC5)CC2)S1	inactive	
Cc1ccc(N2C(=O)S/C(=C/c3cn(C)c4ccccc34)C2=O)cc1	inactive	
COc1ccc(Br)cc1/C=N/NC(=O)c1cccc(S(=O)(=O)N2CCOCC2)c1	inactive	
Cc1cc2c(cc1S(=O)(=O)CCC(=O)NCc1ccccc1)OCC(=O)N2	inactive	
CCOC(=O)N1CCN(C(=O)COC(=O)c2cccc(S(C)(=O)=O)c2)CC1	inactive	
COC(=O)[C@]1(C)CCC[C@@]2(C)C3CC[C@]4(OC(C)=O)C[C@@]3(CCC21)CC4=NO (stereo not given in full)	inactive	
COc1ccc(N(CCC#N)S(=O)(=O)c2ccc(Cl)cc2)cc1	inactive	
CC1CC(C)CN(C/C=C/c2ccccc2[N+](=O)[O-])C1 (stereo not given)	inactive	
CCCCCOc1ccc(/C=C/C(=O)NCCc2nc3ccccc3[nH]2)cc1OC	inactive	
CCOC(=O)c1c(N)c(C#N)nn1-c1ccccc1C(=O)OC	inactive	
COC(=O)C1(C)NC(c2ccc(C)cc2)C2C(=O)N(c3ccc(F)cc3)C(=O)C21 (stereo not given)	inactive	
O=C(CSc1ncnc2c1cnn2CCc1ccccc1)Nc1ccc(F)cc1	inactive	
CN(C)C(=O)N1CCNCC1	inactive	
CCCCc1ccc(NC(=O)CN2C(=O)NC(Cc3ccccc3)C2=O)cc1 (stereo not given)	inactive	
CCC1CCCCN1C(=O)CSc1nc2c(c(=O)n1C)SC(C)C2 (stereo not given)	inactive	
COc1cc(C2C(C(=O)OCCC#N)=C(C)NC3=C2S(=O)(=O)c2ccccc23)cc(OC)c1OC (stereo not given)	inactive	
O=S(=O)([N-]c1nc2ccccc2nc1-[n+]1ccc(Cc2ccccc2)cc1)c1ccc(Br)s1	inactive	
COc1ccc(NC(=O)CN(C)C(=O)c2ccc(NC3CC3)c([N+](=O)[O-])c2)cc1	inactive	
N#Cc1ccc(C2=CC(=O)C[C@H](c3ccc(Cl)cc3)C2)cc1	inactive	
Cc1cc(OCCOc2cccc3cccnc23)c(C)cc1Cl	inactive	
CCCCN(CC(=O)Nc1cccc(S(=O)(=O)N2CCCC2)c1)Cc1nc2ccccc2c(=O)[nH]1	inactive	
CC(C)CNC(=O)C1CCCN(S(=O)(=O)c2ccc(-n3cnnn3)cc2)C1 (stereo not given)	inactive	

Compound	Potency	activity, positive = growth rescue
CCCCNc1nc2ccccc2nc1NS(=O)(=O)c1cccs1	inactive	
COC(=O)c1scc(C)c1NC(=O)CSc1ccc(Cl)cc1	0.708 µM (active)	
CCn1c(=O)c(=O)n(CC)c2cc(N3CCCCC3)c(NC(=O)c3ccc(Cl)cc3)cc21	inactive	
Cc1ccc(S(=O)(=O)N2[C@@H](c3cccc(Cl)c3)C(C(=O)O)=CC[C@H]2c2ccc(Cl)c(Cl)c2)cc1	inactive	
CCOC(=O)CN1C(=O)N[C@@H](c2ccc(Br)cc2)C(C(C)=O)=C1C	inactive	
COc1ccc(NC(=O)Cn2cc(C(=O)c3ccncc3)c(=O)c3cc(C)ccc32)cc1Cl	inactive	
COc1ccc(/C=N/NC(=O)c2ccncc2)cc1CN1CCCc2ccccc21	inactive	
COc1cccc(/C=N/NC(=O)c2[nH]nc3c2CCc2ccccc2-3)c1O	6.31 µM (active)	
CC(C)CC(=O)c1c[nH]c(C(=O)NCc2ccccc2)c1	inactive	
CCCCn1c(N)c(N(CC(C)C)C(=O)c2cnc(C)cn2)c(=O)[nH]c1=O	inactive	
COc1ccc(CCN2CC(C(=O)NCCN3CCNC3=O)CCC2=O)cc1 (stereo not given)	inactive	
Cc1c2cnn(-c3ccccc3)c(=O)c2c(C)n1CCCC(=O)N1CCN(C)CC1	inactive	
COc1ccc(NC(=O)C(NC(C)=O)C(=O)NCc2ccccc2Cl)cc1 (stereo not given)	inactive	
COc1ccc(NC(=O)CCS(=O)(=O)c2cc3c(cc2Cl)NC(=O)CO3)cc1OC	10 µM (active)	
O=C(CCl)N(Cc1cccc([N+](=O)[O-])c1)c1cccc(Cl)c1	inactive	
CCOC(=O)[C@@H]1[C@H]2COc3cc(OC)ccc3[C@H]2N2C(=O)N(c3ccc(F)cc3)C(=O)[C@]12C	inactive	
Cc1cc2ccccc2n2c(SCC(=O)N3CCN(C(=O)c4ccco4)CC3)nnc12	inactive	
CCCCNC(=O)N(O)C1N(/N=C/c2ccccc2O)C(=S)SC1(C)C (stereo not given)	inactive	
CCCN(CC1COc2ccccc2O1)C(=S)Nc1ccc(C)cc1 (stereo not given)	inactive	
Cn1c(=O)c2c(SCC(=O)N3CCOCC3)nc(C3CC3)nc2n(C)c1=O	inactive	
CCCN(CC1CC1)C(=S)NC(=O)c1ccccc1Br	inactive	
O=C(NCCCCCCCCCNC(=O)C(F)(F)F)C(F)(F)F	inactive	
CN(Cc1ccc2nsnc2c1)Cc1nc(Cc2cccc(F)c2)no1	inactive	
